PubChem BioAssay (NCI)
About 79,000 compounds went through this panel and 15% of them were active in at least one assay; those are over-represented in the sample as a whole. A number with no mark means an inactive call. Activity calls are given as the source filed them. Rule as the data show it: active = growth inhibition above about 70%; inactive = the rest.

Experiments:
[1] = NCI Yeast Anticancer Drug Screen. Data for the rad50 strain (AID 155);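 also: 0% = growth of vehicle-only cultures of the same strain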; conditions: S. cerevisiae rad50 strain growth inhibition, active compounds read high
In short: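 Cells are treated with compound, grown, and their growth is then scored against vehicle-only cultures of the same repair-deficient yeast strain.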

[2] = NCI Yeast Anticancer Drug Screen. Data for the mec2-1 strain (AID 157); conditions: S. cerevisiae mec2-1 strain, active compounds read high
In short: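 Mutant yeast (mec2-1) grown with compound; growth inhibition relative to vehicle control reported.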

[3] = NCI Yeast Anticancer Drug Screen. Data for the sgs1 mgt1 strain (AID 161);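 also: 0% = growth of cultures given vehicle only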; conditions: S. cerevisiae sgs1 mgt1 strain, active compounds read high
In short: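 Yeast cells carrying a defined DNA-repair defect were exposed to test compounds. Growth inhibition was measured relative to vehicle-treated controls.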

[4] = NCI Yeast Anticancer Drug Screen. Data for the cln2 rad14 strain (AID 165);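 also: 0% = growth equal to vehicle treated cultures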; conditions: S. cerevisiae cln2 rad14 strain, active compounds read high
In short: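 Readout is yeast growth inhibition versus vehicle-treated controls, using a strain with cln2 and rad14 alterations exposed to compound.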

[5] = NCI Yeast Anticancer Drug Screen. Data for the bub3 strain (AID 167); conditions: S. cerevisiae bub3 mutant strain, active compounds read high
In short: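 Part of a panel of yeast mutants defective in DNA damage repair or cell cycle regulation. Each strain is grown with compound, and inhibition is calculated relative to solvent-treated cultures.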

[6] = NCI Yeast Anticancer Drug Screen. Data for the mlh1 rad18 strain (AID 175); conditions: S. cerevisiae mlh1 rad18 strain growth inhibition, active compounds read high
In short: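 Genetically defined yeast (DNA repair-deficient) exposed to compounds; growth inhibition determined relative to vehicle.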

[7] = at 5.0 µM (retest, dose inferred, filed as 0.5)
[8] = at 50.0 µM (retest, dose inferred, filed as 5.0)

Structure (SMILES)	growth inhibition [1, 7]	growth inhibition [1, 8]	growth inhibition ([1]; at 50.0 µM)	growth inhibition [2, 7] [%]	growth inhibition [2, 8]	growth inhibition ([2]; at 50.0 µM)	growth inhibition [3, 7]	growth inhibition [3, 8]	growth inhibition ([3]; at 50.0 µM)	growth inhibition [4, 7] [%]	growth inhibition [4, 8]	growth inhibition ([4]; at 50.0 µM)	growth inhibition [5, 7] [%]	growth inhibition [5, 8]	growth inhibition ([5]; at 50.0 µM)	growth inhibition [6, 7]	growth inhibition [6, 8]	growth inhibition ([6]; at 50.0 µM)
CSc1nc(N)c2cnn(C3OC(CO)C(O)C3O)c2n1 (configuration not stated)	-9%	8%	9.55%	-12	-11%	2.8%	-25%	-6%	15.2%	7	28%	6.8%	3	80% (active)	12%	-20%	-12%	22%
C(=N\NC1=NCCN1)/c1cccc2cc3ccncc3nc12	8%	66%	86.5% (active)	7	60%	91% (active)	-4%	63%	83.8% (active)	-6	53%	88% (active)	-12	27%	87.7% (active)	-9%	53%	82.5% (active)
O=[N+]([O-])/C(C=Nc1ccccc1)=C/Nc1ccccc1	-17%	51%	71.5% (active)	-10	33%	67.3%	2%	46%	83.5% (active)	-6	48%	37.5%	16	73% (active)	31.6%	-15%	83% (active)	76.6% (active)
O=C1CCCC/C1=C\c1ccc(Cl)c(Cl)c1	12%	99% (active)	98.7% (active)	6	100% (active)	98.6% (active)	47%	100% (active)	99% (active)	5	99% (active)	95.9% (active)	9	99% (active)	98.2% (active)	18%	99% (active)	99.2% (active)
O=[N+]([O-])c1ccc(CCCl)c(CCl)c1	-150%	94% (active)	97.4% (active)	-48	94% (active)	98.8% (active)	-51%	91% (active)	91% (active)	-50	92% (active)	96.4% (active)	-55	79% (active)	90.3% (active)	-111%	92% (active)	89% (active)
C=C1C(=O)OC2CC3(C)CC(O)C(O)C(=C)C3CC12 (configuration not stated)	0%	6%	91.2% (active)	1	6%	94.7% (active)	-1%	14%	93.1% (active)	-2	5%	91.5% (active)	0	8%	93% (active)	1%	9%	92.2% (active)
CCCCN(c1ccccc1)c1ncnc2c1ncn2C	1%	83% (active)	89.7% (active)	-3	86% (active)	79.8% (active)	0%	86% (active)	89% (active)	0	76% (active)	74.2% (active)	6	88% (active)	79.2% (active)	5%	89% (active)	89.9% (active)
NC(N)=NC(N)=Nc1ccc(-c2ccccc2)cc1	-17%	96% (active)	-11.6%	1	96% (active)	14.6%	2%	97% (active)	2.45%	-8	93% (active)	7.8%	-1	97% (active)	76.5% (active)	4%	96% (active)	32.4%
CN(Cc1cc(Cl)cc(Cl)c1)CC(C(=O)c1ccccc1)c1ccccc1 (configuration not stated)	21%	86% (active)	81.7% (active)	13	90% (active)	96.5% (active)	57%	96% (active)	93.3% (active)	3	85% (active)	50.3%	14	94% (active)	41.5%	29%	91% (active)	97.3% (active)
CCN(CC)C1Oc2cc3c(cc2C(c2ccc(OC)cc2)C1C)OCO3 (configuration not stated)	2%	96% (active)	82.3% (active)	-38	96% (active)	77.5% (active)	-48%	95% (active)	89.3% (active)	1	95% (active)	81% (active)	-34	98% (active)	84.5% (active)	-14%	97% (active)	85.3% (active)
CCCC12C=C(OC)C(=O)C=C1OC(c1ccc3c(c1)OCO3)C2C (configuration not stated)	0%	55%	43.9%	-2	81% (active)	70.8% (active)	0%	86% (active)	80.8% (active)	-6	53%	64.8%	19	89% (active)	79.3% (active)	-4%	70% (active)	55.1%
CCOc1cc2c(cc1O)CC[C@@H]1[C@@H]2CC[C@]2(C)[C@@H](O)CC[C@@H]12	33%	39%	41%	13	33%	-10.4%	13%	34%	46.8%	12	30%	33.4%	25	39%	44.2%	27%	42%	40.8%
O=c1cccccc1[O-].O=c1cccccc1[O-].O=c1cccccc1[O-].[La+3]	87% (active)	87% (active)	90.8% (active)	52	52%	91.8% (active)	92% (active)	92% (active)	87.5% (active)	59	59%	89.8% (active)	26	26%	90.7% (active)	74% (active)	74% (active)	88.6% (active)
Clc1cc2c(c3ncccc13)OCN(CCc1ccccc1)C2	5%	8%	98.7% (active)	-3	-5%	94.2% (active)	2%	7%	99.2% (active)	1	16%	78.5% (active)	4	0%	69.6%	2%	10%	98.4% (active)
COc1ccc(N=Nc2ccc3oc(=O)c(C(=O)Nc4ccccc4C)cc3c2)cc1	3%	98% (active)	96.8% (active)	-18	97% (active)	97% (active)	-8%	96% (active)	97.5% (active)	1	86% (active)	93% (active)	-5	86% (active)	97.7% (active)	-2%	98% (active)	97.5% (active)
Cc1cc(Br)ccc1NC(=O)/C=C/C(=O)O	-23%	-36%	0.1%	-24	-5%	4.25%	-17%	-4%	17.4%	10	22%	7.15%	-4	-13%	20.2%	0%	-16%	1.25%
Oc1cccnc1CN1CCCCC1	-5%	19%	-11.7%	6	22%	-3.1%	7%	8%	-28.5%	14	14%	85.7% (active)	-21	7%	-10.8%	19%	46%	-21.1%
CC(=O)Oc1c2c(c(C)c3ccccc13)C(=O)c1cccnc1C2=O	6%	4%	98.4% (active)	6	5%	98.8% (active)	5%	6%	98.7% (active)	10	0%	97.8% (active)	4	-1%	98.2% (active)	3%	2%	98.6% (active)
Cc1ccc2c(c1)C(O)(c1ccccc1)CCS2 (configuration not stated)	87% (active)	95% (active)	90.2% (active)	58	97% (active)	77.2% (active)	86% (active)	97% (active)	91.8% (active)	16	96% (active)	71.2% (active)	46	96% (active)	86.8% (active)	66%	94% (active)	94.3% (active)
